Outcome and AC50 data for 18 molecules are collected here from PubChem BioAssay (EPA / NIEHS).

The source made the active and inactive calls. How the source made its calls: active means hit-call score of the fitted dose curve at least 0.9, where 1 is the maximum; inactive means score below 0.9.

Details in all cases: mRNA level, 48 h; actives raise or lower the signal
Read-out in one assay: CYP4A11 (gene 1579)
Nature of the assay: LTEA_HepaRG_CYP4A11: Life Technologies and Expression Analysis (LTEA) Assay for CYP4A11 using HepaRG (AID 2283486). Put shortly: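 CYP4A11 transcript levels were quantified by TaqMan qRT-PCR after HepaRG human liver cells were treated for 48 hours with test chemicals (top 100 uM, half-log dilutions, 0.5% DMSO). Gain or loss of signal was fitted relative to DMSO.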

Read-out in assay [1]: Cytochrome P450 3A4 (Homo sapiens) (UniProt P08684)
The assay can be described thus: LTEA_HepaRG_CYP3A4: Life Technologies and Expression Analysis (LTEA) Assay for CYP3A4 using HepaRG (AID 2283487). Put shortly: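 Differentiated HepaRG cells in serum-free induction medium exposed in duplicate for 48 h to 8 half-log concentrations up to 100 uM in 0.5% DMSO. CYP3A4 mRNA measured by qRT-PCR normalized to ACTB, GAPDH and POLR2A; bidirectional fit versus DMSO.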

Read-out in assay [2]: DNA damage-inducible transcript 3 (DDIT3), DDIT3 (gene 1649)
Nature of the assay: LTEA_HepaRG_DDIT3: Life Technologies and Expression Analysis (LTEA) Assay for DNA damage-inducible transcript 3 (DDIT3) using HepaRG (AID 2283488). In a few lines: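 HepaRG cells, 48 h after plating, exposed 48 h in serum-free induction medium to 8 half-log concentrations up to 100 uM in 0.5% DMSO, in duplicate. DDIT3 mRNA measured by TaqMan qRT-PCR, normalized to ACTB, GAPDH and POLR2A. Fitted bidirectionally against DMSO.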

Read-out in assay [3]: Pro-epidermal growth factor (Homo sapiens) (UniProt P01133)
The assay can be described thus: LTEA_HepaRG_EGF: Life Technologies and Expression Analysis (LTEA) Assay for Epidermal growth factor (EGF) using HepaRG (AID 2283489). In a few lines: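 qRT-PCR readout of EGF transcript after 48 h chemical exposure of HepaRG cells; eight concentrations from 100 uM down in half-log steps, duplicate wells, 0.5% DMSO vehicle. Bidirectional curve fitting against DMSO baseline.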

Read-out in assay [4]: Early growth response protein 1 (EGR1) transcription factor, EGR1 (gene 1958)
The assay can be described thus: LTEA_HepaRG_EGR1: Life Technologies and Expression Analysis (LTEA) Assay for Early growth response protein 1 (EGR1) transcription factor using HepaRG (AID 2283490). Put shortly:
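Read-out is EGR1 mRNA level by qRT-PCR, normalized to three housekeeping genes and analysed for gain or loss of signal against 0.5% DMSO. Source cells: human HepaRG, treated 48 h at up to 100 uM in half-log dilutions.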

Read-out in assay [5]: Ezrin (EZR), EZR (gene 7430)
Nature of the assay: LTEA_HepaRG_EZR: Life Technologies and Expression Analysis (LTEA) Assay for Ezrin (EZR) using HepaRG (AID 2283491). In a few lines:
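Differentiated human HepaRG cells, 48 h after plating, were exposed in serum-free induction medium for 48 hours to eight half-log concentrations up to 100 uM in 0.5% DMSO. EZR mRNA was measured by TaqMan qRT-PCR, normalized to ACTB, GAPDH and POLR2A, and fitted bidirectionally against DMSO.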

Read-out in assay [6]: Cytochrome P450 3A7 (Homo sapiens) (UniProt P24462)
Nature of the assay: LTEA_HepaRG_CYP3A7: Life Technologies and Expression Analysis (LTEA) Assay for CYP3A7 using HepaRG (AID 2283492). In a few lines: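 CYP3A7 transcript levels were read by TaqMan qRT-PCR on Fluidigm arrays after 48 h chemical exposure of human HepaRG cells, with housekeeping-gene normalisation. Eight half-log concentrations up to 100 uM in 0.5% DMSO were tested in duplicate.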

Read-out in the next assay: CYP3A5 (gene 1577)
Nature of the assay: LTEA_HepaRG_CYP3A5: Life Technologies and Expression Analysis (LTEA) Assay for CYP3A5 using HepaRG (AID 2283493). Put shortly: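 HepaRG cells, plated 48 h then in serum-free induction medium, dosed in duplicate for 48 h with eight half-log concentrations up to 100 uM in 0.5% DMSO. Gene mRNA by Fluidigm TaqMan qRT-PCR, normalized to ACTB, GAPDH, POLR2A.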

Read-out in assay [7]: Fatty Acid-Binding Protein 1 (FABP1), FABP1 (gene 2168)
Nature of the assay: LTEA_HepaRG_FABP1: Life Technologies and Expression Analysis (LTEA) Assay for Fatty Acid-Binding Protein 1 (FABP1) using HepaRG (AID 2283494). Put shortly:
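HepaRG, 48 h post-plating switched to serum-free induction medium, then dosed 48 h (duplicate, 8 pts, ≤100 uM, 0.5% DMSO). RNA → Fluidigm TaqMan qRT-PCR, FABP1 normed to ACTB/GAPDH/POLR2A. Bidirectional curve fit vs DMSO.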

Read-out in assay [8]: Cytochrome P450 4A22 (Homo sapiens) (UniProt Q5TCH4)
The assay can be described thus: LTEA_HepaRG_CYP4A22: Life Technologies and Expression Analysis (LTEA) Assay for Cytochrome P450 4A22 (CYP4A22) using HepaRG (AID 2283495). In a few lines: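 HepaRG, 48 h post-plating -> serum-free induction medium; dosed 48 h, duplicate, 8 conc. (100 uM top, half-log), 0.5% DMSO. Readout: CYP4A22 mRNA by qRT-PCR, ACTB/GAPDH/POLR2A normalization; gain/loss fit relative to DMSO.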

Chain of Cytochrome P450 3A4 (Homo sapiens) (P08684 whole entry, looked up): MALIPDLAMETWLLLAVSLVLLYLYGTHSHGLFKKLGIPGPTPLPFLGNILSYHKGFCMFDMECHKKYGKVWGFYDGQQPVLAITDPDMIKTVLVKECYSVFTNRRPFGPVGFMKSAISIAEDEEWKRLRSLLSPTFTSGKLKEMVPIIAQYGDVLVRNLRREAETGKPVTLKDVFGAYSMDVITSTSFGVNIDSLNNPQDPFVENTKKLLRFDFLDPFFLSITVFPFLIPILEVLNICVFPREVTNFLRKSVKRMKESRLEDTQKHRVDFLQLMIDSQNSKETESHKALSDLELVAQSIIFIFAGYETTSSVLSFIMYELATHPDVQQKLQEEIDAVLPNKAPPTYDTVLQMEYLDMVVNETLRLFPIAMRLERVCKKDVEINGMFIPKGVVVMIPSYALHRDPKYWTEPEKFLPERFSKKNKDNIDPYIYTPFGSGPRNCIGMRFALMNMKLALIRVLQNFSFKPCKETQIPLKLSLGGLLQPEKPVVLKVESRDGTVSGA
Chain of Cytochrome P450 3A7 (Homo sapiens) (P24462 whole entry, looked up): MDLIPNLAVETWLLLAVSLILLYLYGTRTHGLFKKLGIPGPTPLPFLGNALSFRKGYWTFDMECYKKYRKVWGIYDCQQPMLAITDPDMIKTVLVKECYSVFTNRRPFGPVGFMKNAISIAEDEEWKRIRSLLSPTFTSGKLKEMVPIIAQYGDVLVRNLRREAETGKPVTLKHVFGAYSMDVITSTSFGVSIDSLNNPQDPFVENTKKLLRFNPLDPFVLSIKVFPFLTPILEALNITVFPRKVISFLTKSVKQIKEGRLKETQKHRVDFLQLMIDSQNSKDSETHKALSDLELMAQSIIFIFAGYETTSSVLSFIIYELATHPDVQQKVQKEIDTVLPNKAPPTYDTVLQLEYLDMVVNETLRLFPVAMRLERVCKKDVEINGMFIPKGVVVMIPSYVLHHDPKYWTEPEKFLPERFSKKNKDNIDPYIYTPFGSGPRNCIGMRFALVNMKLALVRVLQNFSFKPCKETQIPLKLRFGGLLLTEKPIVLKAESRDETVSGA

As to `Cc1cccc2ccccc12`, the molecule was classed as inactive (in the assay with CYP4A11 (gene 1579); in [1]; in assay [2]; in assay [3]; in [4]; in assay [5]). Moreover, the result (in assay [6]; with CYP3A5 (gene 1577); in assay [7]; in [8]) was inactive.
As for `CCCCCc1ccc(N)cc1`, the call (in the assay with CYP4A11 (gene 1579); in assay [1]; in [2]; in [3]; in assay [5]; in assay [6]) was inactive. The molecule was classed as inactive (with CYP3A5 (gene 1577); in assay [7]; in [8]).
Take `Clc1cc(Cl)c2c(c1)N=C1CCCCCN1C2`: the molecule was classed as inactive (with CYP4A11 (gene 1579); in assay [2]; in [3]; in assay [4]; in [5]; in the assay with CYP3A5 (gene 1577)). Moreover, the outcome in [7] and in assay [8] was inactive. In addition, the AC50 (as a rule, the concentration at which the activity in the assay is half-maximal) in [1] is 11.1 µM (active); in assay [6] it was 7.11 µM (active).
`CC(C)(C)c1csc(-c2cc3cc(OCc4ccccc4CC(=O)O)ccc3o2)n1`: the concentration at half-maximal activity (AC50) was 23.2 µM (active) in the assay with CYP4A11 (gene 1579); 76.1 µM (active) in assay [1]; 22.7 µM (active) in assay [2]; 89.5 µM (active) in assay [4]; 82.3 µM (active) in [5]; 32.6 µM (active) in [7]. The concentration at half-maximal activity (AC50) in assay [8] is 23.3 µM (active). Moreover, the result in [3] and in assay [6] was inactive.
Regarding `CCN(Cc1cccnc1)C(=O)c1cccc(Cl)c1[C@]1(C)C(=O)N(Cc2ccc(OC)cc2OC)c2ccc(Cl)cc21`, the half-maximal activity concentration (AC50) in the assay with CYP4A11 (gene 1579) is 16.7 µM (active); in assay [1] it was 25.9 µM (active); in assay [2] it was 11.5 µM (active); in assay [3] it was 15.5 µM (active); in [6] it was 24.1 µM (active); in assay [7], 22.3 µM (active). For the same molecule, the AC50 in assay [8] is 14.4 µM (active). Also, the molecule was classed as inactive (in assay [4]; in assay [5]; in the assay with CYP3A5 (gene 1577)).
`CCCCCCCCCCCCO`: the outcome (in the assay with CYP4A11 (gene 1579); in assay [1]; in [2]; in assay [3]; in assay [4]; in assay [5]) was inactive. The molecule was called inactive (in assay [6]; in the assay with CYP3A5 (gene 1577); in assay [7]; in assay [8]).
`Cc1ccc(C(C)C)cc1`: the molecule was called inactive (in the assay with CYP4A11 (gene 1579); in assay [1]; in assay [2]; in assay [3]; in assay [5]; in assay [6]). The call (with CYP3A5 (gene 1577); in assay [7]; in assay [8]) was inactive.
Regarding `CCCCCCCCCC(=O)O`, the molecule was called inactive (with CYP4A11 (gene 1579); in assay [1]; in assay [2]; in assay [3]; in assay [4]; in [5]). Moreover, the result in assay [6], in [7] and in assay [8] was inactive.
Regarding `CN(C[C@@H](CC[N+]12CCC(C3CCCCC3)(CC1)CC2)c1ccc(Cl)c(Cl)c1)C(=O)c1cc(C(F)(F)F)cc(C(F)(F)F)c1`, the AC50 with CYP4A11 (gene 1579) was 21.1 µM (active); in assay [1], 30.9 µM (active); in assay [2] it was 12.1 µM (active); in [4], 54.4 µM (active); in assay [6], 28.6 µM (active); in the assay with CYP3A5 (gene 1577), 68.8 µM (active). Further, the values for the AC50 in assay [7] and in assay [8] were 12.5 µM (active) and 22.4 µM (active), respectively. Besides, the result in assay [3] and in assay [5] was inactive.
Consider `Cc1ncc(CO)c(CO)c1O`, for which the molecule was called inactive (with CYP4A11 (gene 1579); in assay [1]; in assay [2]; in assay [3]; in [5]; in assay [6]). For the same molecule, the result (with CYP3A5 (gene 1577); in [7]; in assay [8]) was inactive.
With `COCC(C)OCC(C)OCC(C)O` (stereo not drawn), the call (with CYP4A11 (gene 1579); in assay [1]; in [2]; in assay [3]; in assay [5]; in [6]) was inactive. In addition, the molecule was called inactive (with CYP3A5 (gene 1577); in [7]; in [8]).
For `O=c1ccc2ccccc2o1`, the molecule was called inactive (in the assay with CYP4A11 (gene 1579); in assay [1]; in [2]; in [3]; in assay [5]; in assay [6]). Besides, the molecule was classed as inactive (with CYP3A5 (gene 1577); in [8]). The AC50 in assay [7] is 36.8 µM (active).
`Cc1ccc2oc(CN(Cc3ccccc3)C(=O)Nc3c(F)cc(F)cc3F)c(-c3ccc(Cl)cc3)c2c1`: the AC50 with CYP4A11 (gene 1579) was 34.8 µM (active); in assay [1], 5.39 µM (active); in assay [2] it was 64.3 µM (active); in [6] it was 11.1 µM (active); in assay [7] it was 13 µM (active); in [8], 44.2 µM (active). The result (in [3]; in [4]; in assay [5]; in the assay with CYP3A5 (gene 1577)) was inactive.
In the case of `CC(O)CC(C)(C)O` (stereo not drawn), the result (with CYP4A11 (gene 1579); in [1]; in assay [2]; in assay [3]; in assay [4]; in assay [5]) was inactive. Further, the result (in assay [6]; with CYP3A5 (gene 1577); in [7]; in assay [8]) was inactive.
`CCN(Cc1cccc(S(=O)(=O)O)c1)c1ccc(C(=C2C=CC(=[N+](CC)Cc3cccc(S(=O)(=O)O)c3)C=C2)c2ccccc2S(=O)(=O)[O-])cc1`: the call (with CYP4A11 (gene 1579); in [1]; in [2]; in [3]; in assay [4]; in assay [5]) was inactive. The call in assay [6], in assay [7] and in assay [8] was inactive.
With `CCCCCCCCOC(=O)c1cc(O)c(O)c(O)c1`, the outcome (with CYP4A11 (gene 1579); in assay [1]; in [2]; in assay [3]; in assay [4]; in assay [5]) was inactive. In addition, the outcome in assay [6], in [7] and in [8] was inactive.
On to `O=C1O[C@H]([C@@H](O)CO)C(O)=C1O`, for which the outcome (with CYP4A11 (gene 1579); in assay [1]; in [2]; in [3]; in [4]; in [5]) was inactive. The outcome in assay [6], in assay [7] and in assay [8] was inactive.
Consider `COc1cc(C(=O)NC2CCN(C)CC2)ccc1Nc1ncc2c(n1)N(C1CCCC1)CC(F)(F)C(=O)N2C`, for which the half-maximal activity concentration (AC50) with CYP4A11 (gene 1579) was 3.34 µM (active); in assay [2] it was 83 µM (active); in [4], 9.31 µM (active); in [5] it was 28.7 µM (active); in assay [7], 6.44 µM (active); in assay [8] it was 3.23 µM (active). For the same molecule, the call in assay [1] and in assay [3] was inactive.
